To fix the notation:
T1: RBFOX1 RRM (Homo sapiens, UniProt Q9NWB1 109-208)
T1 sequence: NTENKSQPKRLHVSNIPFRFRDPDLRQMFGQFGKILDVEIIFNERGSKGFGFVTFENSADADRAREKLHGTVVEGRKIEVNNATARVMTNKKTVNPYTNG

B1: UGGGUAG (DNA:RNA)
RNA: GGGAGACCGGAAUUCAGAUUGUCCUGGGUAGUUAAAUCCCGUCGUAGCCACCA
DNA 1: CAATCTGAATTCCGGTCTCCC
DNA 2: TGGTGGCTACGACGGGATT
B2: CCCAAGA (DNA:RNA)
RNA: GGGAGACCGGAAUUCAGAUUGUCCCCCAAGAUUAAAUCCCGUCGUAGCCACCA
DNA 1: CAATCTGAATTCCGGTCTCCC
DNA 2: TGGTGGCTACGACGGGATT
B3: UCGCCGG (DNA:RNA)
RNA: B1 RNA with G26C, G28C, U29C, A30G
DNA 1: CAATCTGAATTCCGGTCTCCC
DNA 2: TGGTGGCTACGACGGGATT
B4: CUAGUGU (DNA:RNA)
RNA: B2 RNA with C26U, C27A, A28G, A29U, A31U
DNA 1: CAATCTGAATTCCGGTCTCCC
DNA 2: TGGTGGCTACGACGGGATT
B5: UGCUCCU (DNA:RNA)
RNA: B1 RNA with G27C, G28U, U29C, A30C, G31U
DNA 1: CAATCTGAATTCCGGTCTCCC
DNA 2: TGGTGGCTACGACGGGATT
B6: GAUCGAC (DNA:RNA)
RNA: B1 RNA with U25G, G26A, G27U, G28C, U29G, G31C
DNA 1: CAATCTGAATTCCGGTCTCCC
DNA 2: TGGTGGCTACGACGGGATT
B7: GAGAGCC (DNA:RNA)
RNA: B2 RNA with C25G, C26A, C27G, A29G, G30C, A31C
DNA 1: CAATCTGAATTCCGGTCTCCC
DNA 2: TGGTGGCTACGACGGGATT
B8: GCCAUGU (DNA:RNA)
RNA: B2 RNA with C25G, A29U, A31U
DNA 1: CAATCTGAATTCCGGTCTCCC
DNA 2: TGGTGGCTACGACGGGATT
B9: GCAUUGU (DNA:RNA)
RNA: B2 RNA with C25G, C27A, A28U, A29U, A31U
DNA 1: CAATCTGAATTCCGGTCTCCC
DNA 2: TGGTGGCTACGACGGGATT
B10: ACGCAUC (DNA:RNA)
RNA: B2 RNA with C25A, C27G, A28C, G30U, A31C
DNA 1: CAATCTGAATTCCGGTCTCCC
DNA 2: TGGTGGCTACGACGGGATT
B11: ACGCAUG (DNA:RNA)
RNA: B2 RNA with C25A, C27G, A28C, G30U, A31G
DNA 1: CAATCTGAATTCCGGTCTCCC
DNA 2: TGGTGGCTACGACGGGATT
B12: CGCAUUG (DNA:RNA)
RNA: B2 RNA with C26G, A29U, G30U, A31G
DNA 1: CAATCTGAATTCCGGTCTCCC
DNA 2: TGGTGGCTACGACGGGATT
B13: GCAUAGU (DNA:RNA)
RNA: B2 RNA with C25G, C27A, A28U, A31U
DNA 1: CAATCTGAATTCCGGTCTCCC
DNA 2: TGGTGGCTACGACGGGATT
B14: CCGCAUG (DNA:RNA)
RNA: B2 RNA with C27G, A28C, G30U, A31G
DNA 1: CAATCTGAATTCCGGTCTCCC
DNA 2: TGGTGGCTACGACGGGATT
B15: GCAUGUU (DNA:RNA)
RNA: B2 RNA with C25G, C27A, A28U, A29G, G30U, A31U
DNA 1: CAATCTGAATTCCGGTCTCCC
DNA 2: TGGTGGCTACGACGGGATT
B16: CGCAUGU (DNA:RNA)
RNA: B2 RNA with C26G, A29U, A31U
DNA 1: CAATCTGAATTCCGGTCTCCC
DNA 2: TGGTGGCTACGACGGGATT
B17: GCAAUGU (DNA:RNA)
RNA: B2 RNA with C25G, C27A, A29U, A31U
DNA 1: CAATCTGAATTCCGGTCTCCC
DNA 2: TGGTGGCTACGACGGGATT
B18: ACGCAUA (DNA:RNA)
RNA: B2 RNA with C25A, C27G, A28C, G30U
DNA 1: CAATCTGAATTCCGGTCTCCC
DNA 2: TGGTGGCTACGACGGGATT
B19: CCCCGCA (DNA:RNA)
RNA: B2 RNA with A28C, A29G, G30C
DNA 1: CAATCTGAATTCCGGTCTCCC
DNA 2: TGGTGGCTACGACGGGATT
B20: UCCGUCU (DNA:RNA)
RNA: B1 RNA with G26C, G27C, A30C, G31U
DNA 1: CAATCTGAATTCCGGTCTCCC
DNA 2: TGGTGGCTACGACGGGATT

Substitutions are numbered along the chain they refer to; changes in the protein carry UniProt numbers. Whole data set: some 16,000 sequences, median “ka relative to ugcaugu” near 0.0091, cut for the highest 2% near 0.032. For the sample, the highest values were picked, then their nearest neighbours and some sequences at random.

This assay addresses T1, RBFOX1 RRM. The assay can be described thus: EMSA; HiTS-Eq, 1 nM pool, 10 min; buffer printed only for the single-RNA assays: 10 mM Tris pH 7.5, 150 mM NaCl, 3.4 mM EDTA, 0.001% NP-40, 30 C. The settings on record: tags: His6 N-terminal (pET28a); label: 5' 32P. In outline: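 Purified RbFox RRM, wild type or mutant, was incubated for 10 min in 50 µL with 1 nM of a 5′-radiolabelled RNA pool carrying 7 randomized nucleotides, whose flanks were annealed to DNA oligonucleotides, over a series of increasing protein concentrations. Unbound RNA was resolved on 8% native PAGE, cut out, reverse-transcribed, barcoded by PCR and sequenced on an Illumina HiSeq 2500. Relative association constants were derived from changes in read counts for each RNA species versus the control reaction and normalised to the cognate motif.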
On the technique in general: Mobility shift assays separate free from complexed probe on a gel.
Consider B1, for which the binding signal is 0.0258 KA relative to UGCAUGU.

Take B2: the binding signal was 0.00241 KA relative to UGCAUGU.

With B3, the binding signal is 0.0169 KA relative to UGCAUGU. For the molecule B4, the binding signal is 0.0159 KA relative to UGCAUGU. Regarding B5, the binding signal was 0.0145 KA relative to UGCAUGU. As for B6, the binding signal was 0.0165 KA relative to UGCAUGU. As to B7, the binding signal was 0.0145 KA relative to UGCAUGU. On to B8, for which the binding signal was 0.0117 KA relative to UGCAUGU. As to B9, the binding signal is 0.0129 KA relative to UGCAUGU.

With B10, the binding signal was 0.00881 KA relative to UGCAUGU. In the case of B11, the binding signal is 0.697 KA relative to UGCAUGU. For B12 the value was 0.0131 KA relative to UGCAUGU; for B13, 0.0104 KA relative to UGCAUGU. As to B14, the binding signal was 0.806 KA relative to UGCAUGU. Consider B15, for which the binding signal is 0.635 KA relative to UGCAUGU.

Take B16: the binding signal was 0.735 KA relative to UGCAUGU. Take B17: the binding signal was 0.01 KA relative to UGCAUGU. Regarding B18, the binding signal was 0.00394 KA relative to UGCAUGU.

On to B19, for which the binding signal is 0.0132 KA relative to UGCAUGU.

On to B20, for which the binding signal was 0.0154 KA relative to UGCAUGU.

For the origin of these results see article PMC9911399, “Two distinct binding modes provide the RNA-binding protein RbFox with extraordinary sequence specificity”.
